# Source: PubChem BioAssay (NCATS)
# Results filed as inconclusive are left out. Values without a mark were called inactive. The source made the active and inactive calls. The call rests on the fitted dose curve; in most records, active means well fitted curve in the direction sought with a large enough effect; inconclusive means small, poorly fitted or top-dose-only effect, or another doubt; inactive means no such curve, though single readings can be large; an effect the other way counts as inactive or inconclusive.
# Tests used:
# [1] = BET inhibitor-based combinations targeting novel dependencies in MECOM-rearranged (r) AML: HNT-34 cell line (AID 2202234); further: nearly all actives have a fitted effect of over 35% in size; further: potency means the concentration at half of the fitted maximal effect
# Summary of the method: (§1)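 Luminescent ATP readout (CellTiter-Glo, 15 min at room temperature) after 48 hr drug exposure gave viability. Dose-response curves, normalized to DMSO and empty-well controls, were summarized as area under the curve and its mean-centred Z-score.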
# [2] = BET inhibitor-based combinations targeting novel dependencies in MECOM-rearranged (r) AML: UCSD-AML1 cell line (AID 2202235); further: nearly all actives have a fitted effect of over 40% in size; further: potency means the concentration at half of the fitted maximal effect
# Summary of the method: as §1
# [3] = BET inhibitor-based combinations targeting novel dependencies in MECOM-rearranged (r) AML: SET-2 cell line (AID 2202231); conditions: SET-2 AML cells viability, CellTiter-Glo luminescence, 48 h; viability: hits give low values, series mostly up to about 46 µM;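 further: plate controls were DMSO treated cells for no effect and wells without cells for full effect; nearly all actives have a fitted effect of over 35% in size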
# Summary of the method: (§2)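 Luminescent ATP readout (CellTiter-Glo) after 48 hr drug exposure gives viability. Curves span 11 concentrations and are normalized to DMSO and empty wells. Activity is reported as area under the curve and its Z-transform within each cell line.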
# [4] = BET inhibitor-based combinations targeting novel dependencies in MECOM-rearranged (r) AML: AML-194 cell line (AID 2202237; further: nearly all actives have a fitted effect of over 40% in size; further: potency means the concentration at half of the fitted maximal effect)
# Summary of the method: as §2
# [5] = BET inhibitor-based combinations targeting novel dependencies in MECOM-rearranged (r) AML: AML-191 cell line (AID 2202236; further: nearly all actives have a fitted effect of over 35% in size; further: potency means the concentration at half of the fitted maximal effect)
# Summary of the method: as §2
# [6] = BET inhibitor-based combinations targeting novel dependencies in MECOM-rearranged (r) AML: OCI-AML3 cell line (AID 2202232); conditions: Potency: OCI-AML3 viability; further: potency means the concentration at half of the fitted maximal effect; nearly all actives have a fitted effect of over 35% in size
# Summary of the method: as §2
# [7] = BET inhibitor-based combinations targeting novel dependencies in MECOM-rearranged (r) AML: MV-4-11 cell line (AID 2202233); further: potency means the concentration at half of the fitted maximal effect; nearly all actives have a fitted effect of over 45% in size
# Summary of the method: as §1
smiles,measurement,setting,value
CC(N[C@H]1C[C@@H]1c1ccccc1)c1ccc2c(c1)OCCO2 (some centres undefined),Potency,[1],inactive
same,Potency,[2],1.05 µM (active)
COc1cc(C)[nH]c(=O)c1CNC(=O)c1c(C)n([C@H](C)C2CCN(CC(F)(F)F)CC2)c2ccccc12,viability,[3],101%
same,Potency,[1],inactive
same,Potency,[4],inactive
O=c1cccc2n1CC1CNC[C@H]2C1,viability,[3],119%
same,Potency,[1],inactive
same,Potency,[2],inactive
same,Potency,[5],inactive
same,Potency,[4],inactive
C[C@@H]1CC[C@@]2(OC1)O[C@H]1C[C@H]3[C@@H]4CC=C5C[C@@H](O[C@@H]6O[C@H](CO)[C@@H](O[C@@H]7O[C@@H](C)[C@H](O)[C@@H](O)[C@H]7O)[C@H](O)[C@H]6O[C@@H]6O[C@@H](C)[C@H](O)[C@@H](O)[C@H]6O)CC[C@]5(C)[C@H]4CC[C@]3(C)[C@H]1[C@@H]2C,Potency,[6],7.42 µM (active)
same,Potency,[7],5.9 µM (active)
same,Potency,[1],5.25 µM (active)
same,Potency,[5],5.25 µM (active)
CC1(C)C(=O)N(c2ccc(C#N)c(C(F)(F)F)c2)C(=S)N1Cc1ccc(-c2cn[nH]n2)cc1,Potency,[6],11.8 µM (active)
same,Potency,[2],inactive
same,Potency,[5],18.6 µM (active)
same,Potency,[4],20.9 µM (active)
CC(C)(NC(=O)O[C@@H]1CN2CCC1CC2)c1csc(-c2ccc(F)cc2)n1,viability,[3],91.1%
same,Potency,[4],inactive
C/C=C(\C)C(=O)N[C@@H](c1ccccc1)[C@@H](O)C(=O)O[C@H]1C[C@@]2(O)[C@@H](OC(=O)c3ccccc3)[C@@H]3[C@]4(OC(C)=O)CO[C@@H]4C[C@H](O)[C@@]3(C)C(=O)[C@H](OC(C)=O)C(=C1C)C2(C)C,Potency,[6],0.0132 µM (active)
same,Potency,[7],0.0263 µM (active)
same,Potency,[2],0.0166 µM (active)
same,Potency,[4],0.0742 µM (active)
